From the supplement of paper PMC10849652
Targets with a hit are over-represented here; the source holds about 7,900 in all. About 0.6% of all pairs of compound and target were hits. A number with no mark means an inactive call.

Legend:
Assay in all cases: log2 fold change, soluble protein after heating vs DMSO (PISA); higher = thermal stabilisation; K562 cells, 10 uM, 30 min; active = over 0.2 and 3.5 SD of the protein, either way, in both replicates (recomputed)
saracatinib = compound: CN1CCN(CCOc2cc(OC3CCOCC3)c3c(Nc4c(Cl)ccc5c4OCO5)ncnc3c2)CC1 [saracatinib]
Outline: (§1)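 K562 cells at 2×10^6 cells/mL were given 10 μM compound for 30 min. Aliquots then went through 3 min of heating across 48°C-58°C, were pooled, and were extracted in PBS with 0.5% NP-40 at 4°C, and the supernatant after 21,000xg for 90 min was quantified by TMTpro 16plex LC-MS/MS with channel sums equalised. Thermal stability relative to control samples, from duplicates, is given as log2 fold change.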

sotrastaurin = compound: CN1CCN(c2nc(C3=C(c4c[nH]c5ccccc45)C(=O)NC3=O)c3ccccc3n2)CC1 [sotrastaurin]
Outline: as §1

alvocidib = compound: CN1CC[C@H](c2c(O)cc(O)c3c(=O)cc(-c4ccccc4Cl)oc23)[C@H](O)C1 [alvocidib]
Outline: as §1

Tubastatin A = compound: CN1CCc2c(c3ccccc3n2Cc2ccc(C(=O)NO)cc2)C1 [Tubastatin A]
Outline: as §1

[1] = compound: CNC(=O)C1=CC=CC=C1NC2=NC(=NC=C2Cl)NC3=C(C=C(C=C3)N4CCOCC4)OC
Outline: as §1

defactinib = compound: CNC(=O)c1ccc(Nc2ncc(C(F)(F)F)c(NCc3nccnc3N(C)S(C)(=O)=O)n2)cc1 [defactinib]
Outline: as §1

rucaparib = compound: CNCc1ccc(-c2[nH]c3cc(F)cc4c3c2CCNC4=O)cc1 [rucaparib]
Outline: as §1

[2] = compound: CNc1nc(-c2ccc3c(N)n[nH]c3c2)cc(N2C[C@@H](C(=O)NC3CCCCC3)CC[C@H]2C)n1
Outline: as §1

encorafenib = compound: COC(=O)N[C@@H](C)CNc1nccc(-c2cn(C(C)C)nc2-c2cc(Cl)cc(NS(C)(=O)=O)c2F)n1 [encorafenib]
Outline: as §1

[3] = compound: COC(=O)[C@H](CCSC)NC(=O)C1=C(C=C(C=C1)NC[C@H](CS)N)C2=CC=CC=C2
Outline: as §1

[4] = compound: COC1=CC=C(C=C1)CN2C=CC3=C2C=C(C=C3)C(=O)NO
Outline: as §1

filanesib = compound: CON(C)C(=O)N1N=C(c2cc(F)ccc2F)S[C@@]1(CCCN)c1ccccc1 [filanesib]
Outline: as §1

zotarolimus = compound: CO[C@H]1C[C@@H]2CC[C@@H](C)[C@@](O)(O2)C(=O)C(=O)N2CCCC[C@H]2C(=O)O[C@H]([C@H](C)C[C@@H]2CC[C@H](n3cnnn3)[C@H](OC)C2)CC(=O)[C@H](C)/C=C(\C)[C@@H](O)[C@@H](OC)C(=O)[C@H](C)C[C@H](C)/C=C/C=C/C=C/1C [zotarolimus]
Outline: as §1

idasanutlin = compound: COc1cc(C(=O)O)ccc1NC(=O)[C@@H]1N[C@@H](CC(C)(C)C)[C@](C#N)(c2ccc(Cl)cc2F)[C@H]1c1cccc(Cl)c1F [idasanutlin]
Outline: as §1

alisertib = compound: COc1cc(Nc2ncc3c(n2)-c2ccc(Cl)cc2C(c2c(F)cccc2OC)=NC3)ccc1C(=O)O [alisertib]
Outline: as §1

[5] = compound: COc1cc2nc(-c3cc(F)ccc3O)nc(N[C@@H]3CNC[C@H]3C(C)(C)O)c2cc1OC
Outline: as §1

gefitinib = compound: COc1cc2ncnc(Nc3ccc(F)c(Cl)c3)c2cc1OCCCN1CCOCC1 [gefitinib]
Outline: as §1

[6] = compound: COc1cccc2cc(-c3nc([C@H]4CC[C@H](C(=O)O)CC4)n4ncnc(N)c34)[nH]c12
Outline: as §1

lapatinib = compound: CS(=O)(=O)CCNCc1ccc(-c2ccc3ncnc(Nc4ccc(OCc5cccc(F)c5)c(Cl)c4)c3c2)o1 [lapatinib]
Outline: as §1

pictilisib = compound: CS(=O)(=O)N1CCN(Cc2cc3nc(-c4cccc5[nH]ncc45)nc(N4CCOCC4)c3s2)CC1 [pictilisib]
Outline: as §1

UniProt Q5VZM2, sequence (Q5VZM2 whole entry, looked up): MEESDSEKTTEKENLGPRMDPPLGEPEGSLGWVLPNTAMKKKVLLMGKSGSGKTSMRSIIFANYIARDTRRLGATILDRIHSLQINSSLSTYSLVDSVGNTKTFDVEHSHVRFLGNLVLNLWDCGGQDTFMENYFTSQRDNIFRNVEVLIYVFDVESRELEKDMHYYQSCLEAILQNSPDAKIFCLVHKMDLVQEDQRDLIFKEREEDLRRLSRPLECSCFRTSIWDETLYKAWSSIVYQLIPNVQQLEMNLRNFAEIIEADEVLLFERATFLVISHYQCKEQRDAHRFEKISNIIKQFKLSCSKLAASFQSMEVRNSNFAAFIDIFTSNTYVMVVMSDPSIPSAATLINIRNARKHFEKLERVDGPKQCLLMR
UniProt Q9NQG5, sequence (Q9NQG5 whole entry, looked up): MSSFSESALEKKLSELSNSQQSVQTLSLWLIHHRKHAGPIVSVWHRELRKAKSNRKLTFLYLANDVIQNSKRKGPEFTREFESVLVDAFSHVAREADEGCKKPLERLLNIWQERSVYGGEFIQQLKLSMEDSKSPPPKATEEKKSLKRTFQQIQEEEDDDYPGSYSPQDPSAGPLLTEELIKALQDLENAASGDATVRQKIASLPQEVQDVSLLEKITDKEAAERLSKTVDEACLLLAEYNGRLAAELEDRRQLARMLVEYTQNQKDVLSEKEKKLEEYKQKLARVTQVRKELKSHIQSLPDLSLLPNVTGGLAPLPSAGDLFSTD
UniProt Q5TA31, sequence (Q5TA31 whole entry, looked up): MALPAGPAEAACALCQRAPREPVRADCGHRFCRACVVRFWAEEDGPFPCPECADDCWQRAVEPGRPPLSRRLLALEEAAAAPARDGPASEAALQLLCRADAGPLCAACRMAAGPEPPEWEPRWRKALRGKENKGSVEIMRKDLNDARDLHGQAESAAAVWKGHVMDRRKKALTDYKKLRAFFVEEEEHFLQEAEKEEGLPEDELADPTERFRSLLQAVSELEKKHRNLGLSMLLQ
UniProt Q15418, sequence (Q15418 whole entry, looked up): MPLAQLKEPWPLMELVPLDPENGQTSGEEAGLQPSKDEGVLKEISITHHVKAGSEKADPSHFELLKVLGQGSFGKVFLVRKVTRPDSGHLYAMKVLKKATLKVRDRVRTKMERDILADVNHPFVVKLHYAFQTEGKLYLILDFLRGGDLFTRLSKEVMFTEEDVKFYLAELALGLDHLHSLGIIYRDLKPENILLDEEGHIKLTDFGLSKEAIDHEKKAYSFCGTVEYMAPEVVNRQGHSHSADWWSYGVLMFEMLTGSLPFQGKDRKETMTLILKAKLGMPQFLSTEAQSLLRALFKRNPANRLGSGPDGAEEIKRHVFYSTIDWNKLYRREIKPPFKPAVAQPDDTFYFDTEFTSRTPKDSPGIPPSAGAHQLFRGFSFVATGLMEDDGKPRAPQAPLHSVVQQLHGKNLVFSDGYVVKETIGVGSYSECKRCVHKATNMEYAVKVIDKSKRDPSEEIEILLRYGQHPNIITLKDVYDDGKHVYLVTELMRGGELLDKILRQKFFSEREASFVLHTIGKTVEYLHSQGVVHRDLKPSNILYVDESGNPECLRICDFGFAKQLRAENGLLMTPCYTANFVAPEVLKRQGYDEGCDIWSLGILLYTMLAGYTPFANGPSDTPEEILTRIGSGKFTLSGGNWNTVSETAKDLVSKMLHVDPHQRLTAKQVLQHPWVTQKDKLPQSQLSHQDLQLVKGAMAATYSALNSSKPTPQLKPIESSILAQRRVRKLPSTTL
UniProt P05543, sequence (P05543 whole entry, looked up): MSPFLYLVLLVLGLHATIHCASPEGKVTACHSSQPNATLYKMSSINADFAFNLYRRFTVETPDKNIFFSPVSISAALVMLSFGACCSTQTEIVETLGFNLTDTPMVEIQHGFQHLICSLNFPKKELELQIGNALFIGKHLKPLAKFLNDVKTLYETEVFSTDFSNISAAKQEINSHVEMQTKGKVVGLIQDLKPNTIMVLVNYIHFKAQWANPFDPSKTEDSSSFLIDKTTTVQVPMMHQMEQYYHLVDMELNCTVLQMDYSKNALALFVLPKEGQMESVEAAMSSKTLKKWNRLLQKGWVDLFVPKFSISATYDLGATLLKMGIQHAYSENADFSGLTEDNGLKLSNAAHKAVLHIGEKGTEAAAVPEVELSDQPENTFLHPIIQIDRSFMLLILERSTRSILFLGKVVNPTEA
UniProt Q96ER3, sequence (Q96ER3 whole entry, looked up): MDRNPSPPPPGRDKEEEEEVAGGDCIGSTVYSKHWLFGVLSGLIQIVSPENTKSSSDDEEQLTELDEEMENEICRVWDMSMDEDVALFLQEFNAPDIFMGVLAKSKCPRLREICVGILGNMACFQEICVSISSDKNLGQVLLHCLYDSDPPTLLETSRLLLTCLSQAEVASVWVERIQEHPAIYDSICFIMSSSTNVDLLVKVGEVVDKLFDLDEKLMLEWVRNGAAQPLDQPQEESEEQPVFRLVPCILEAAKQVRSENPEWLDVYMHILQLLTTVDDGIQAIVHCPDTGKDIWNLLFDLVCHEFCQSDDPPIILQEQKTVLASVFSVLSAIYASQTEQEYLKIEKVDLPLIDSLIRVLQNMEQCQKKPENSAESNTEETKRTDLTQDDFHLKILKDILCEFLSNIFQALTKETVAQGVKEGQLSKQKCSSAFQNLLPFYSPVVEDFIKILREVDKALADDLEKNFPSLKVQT
UniProt P51148, sequence (P51148 whole entry, looked up): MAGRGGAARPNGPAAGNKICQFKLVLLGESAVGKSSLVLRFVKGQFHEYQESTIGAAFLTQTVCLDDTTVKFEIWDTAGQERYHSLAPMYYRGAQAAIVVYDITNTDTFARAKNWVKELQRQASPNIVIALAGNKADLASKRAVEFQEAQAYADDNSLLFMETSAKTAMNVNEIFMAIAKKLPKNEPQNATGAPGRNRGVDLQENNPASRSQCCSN
UniProt O94885, sequence (O94885 whole entry, looked up): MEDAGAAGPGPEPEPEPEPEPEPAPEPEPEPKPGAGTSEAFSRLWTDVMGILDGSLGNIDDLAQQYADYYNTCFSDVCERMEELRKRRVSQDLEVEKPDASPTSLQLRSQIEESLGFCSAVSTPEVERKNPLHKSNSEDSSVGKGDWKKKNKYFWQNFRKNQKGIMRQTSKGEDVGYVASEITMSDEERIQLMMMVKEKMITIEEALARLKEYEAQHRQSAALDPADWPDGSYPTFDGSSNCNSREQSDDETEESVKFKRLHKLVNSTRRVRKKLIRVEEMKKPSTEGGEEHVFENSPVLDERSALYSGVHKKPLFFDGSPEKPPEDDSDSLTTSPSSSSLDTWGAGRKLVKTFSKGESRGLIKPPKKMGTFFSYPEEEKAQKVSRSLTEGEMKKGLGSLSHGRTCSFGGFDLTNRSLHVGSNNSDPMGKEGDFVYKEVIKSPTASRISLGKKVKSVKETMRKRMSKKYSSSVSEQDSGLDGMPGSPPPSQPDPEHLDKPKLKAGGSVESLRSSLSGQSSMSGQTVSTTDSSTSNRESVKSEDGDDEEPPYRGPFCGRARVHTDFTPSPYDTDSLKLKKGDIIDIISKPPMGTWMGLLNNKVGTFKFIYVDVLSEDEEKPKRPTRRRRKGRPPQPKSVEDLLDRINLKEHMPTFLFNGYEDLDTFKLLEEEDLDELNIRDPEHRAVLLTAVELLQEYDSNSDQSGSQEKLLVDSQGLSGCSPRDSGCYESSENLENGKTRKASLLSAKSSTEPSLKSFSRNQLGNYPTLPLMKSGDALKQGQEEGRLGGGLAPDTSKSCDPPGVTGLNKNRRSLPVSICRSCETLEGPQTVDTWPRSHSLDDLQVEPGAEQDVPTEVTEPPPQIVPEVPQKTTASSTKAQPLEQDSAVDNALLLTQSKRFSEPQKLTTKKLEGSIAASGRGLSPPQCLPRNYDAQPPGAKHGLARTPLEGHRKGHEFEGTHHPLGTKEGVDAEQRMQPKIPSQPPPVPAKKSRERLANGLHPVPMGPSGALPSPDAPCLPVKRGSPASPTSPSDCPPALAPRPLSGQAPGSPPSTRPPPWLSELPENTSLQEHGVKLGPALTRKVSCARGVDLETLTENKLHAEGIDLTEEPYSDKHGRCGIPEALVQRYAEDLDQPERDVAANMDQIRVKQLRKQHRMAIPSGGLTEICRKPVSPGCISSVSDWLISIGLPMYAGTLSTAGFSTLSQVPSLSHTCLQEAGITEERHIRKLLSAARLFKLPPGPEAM
UniProt Q99961, sequence (Q99961 whole entry, looked up): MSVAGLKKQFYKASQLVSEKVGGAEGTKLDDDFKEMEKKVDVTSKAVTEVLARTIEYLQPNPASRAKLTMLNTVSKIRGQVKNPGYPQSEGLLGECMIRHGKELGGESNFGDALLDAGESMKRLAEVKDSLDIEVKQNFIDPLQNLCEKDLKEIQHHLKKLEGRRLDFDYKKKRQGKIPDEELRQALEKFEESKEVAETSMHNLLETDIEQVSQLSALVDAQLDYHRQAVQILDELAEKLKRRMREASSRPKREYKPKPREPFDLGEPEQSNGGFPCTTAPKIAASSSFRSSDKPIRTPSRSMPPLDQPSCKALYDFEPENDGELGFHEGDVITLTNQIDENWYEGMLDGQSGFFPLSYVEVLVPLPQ
UniProt O00560, sequence (O00560 whole entry, looked up): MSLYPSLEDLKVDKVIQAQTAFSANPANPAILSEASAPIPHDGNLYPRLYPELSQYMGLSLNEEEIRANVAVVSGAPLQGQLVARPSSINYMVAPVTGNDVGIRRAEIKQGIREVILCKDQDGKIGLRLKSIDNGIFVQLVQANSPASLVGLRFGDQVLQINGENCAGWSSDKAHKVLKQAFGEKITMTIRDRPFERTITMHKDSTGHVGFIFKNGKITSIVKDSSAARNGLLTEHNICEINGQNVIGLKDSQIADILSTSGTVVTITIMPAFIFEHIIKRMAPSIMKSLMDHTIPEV

Row | Target | log2 fold change (saracatinib) | log2 fold change (sotrastaurin) | log2 fold change (alvocidib) | log2 fold change (Tubastatin A) | log2 fold change [1] | log2 fold change (defactinib) | log2 fold change (rucaparib) | log2 fold change [2] | log2 fold change (encorafenib) | log2 fold change [3] | log2 fold change [4] | log2 fold change (filanesib) | log2 fold change (zotarolimus) | log2 fold change (idasanutlin) | log2 fold change (alisertib) | log2 fold change [5] | log2 fold change (gefitinib) | log2 fold change [6] | log2 fold change (lapatinib) | log2 fold change (pictilisib)
1 | RRAGB (UniProt Q5VZM2) | 0.076 | 0.028 | -0.029 | -0.03 | -0.01 | -0.075 | -0.009 | -0.009 | 0.06 | 0.084 | -0.018 | -0.059 | -0.086 | -0.026 | -0.054 | -0.078 | -0.003 | 0.053 | 0.042 | 0.052
2 | RPS4X (UniProt P62701) | -0.164 | -0.017 | 0.247 | 0.123 | 0.063 | 0.302 | 0.185 | 0.089 | 0.08 | 0.014 | -0.059 | 0.314 | -0.001 | 0.148 | -0.099 | -0.038 | -0.048 | -0.222 | 0.102 | -0.155
3 | RSL1D1 (UniProt O76021) | -0.086 | 0.05 | 0.481 | 0.06 | 0.004 | 0.83 (active) | 0.359 | 0.097 | 0.117 | 0.079 | -0.094 | 0.543 | 0.055 | 0.363 | -0.202 | 0.181 | -0.031 | -0.065 | 0.181 | -0.013
4 | SCAMP2 (UniProt H3BUB6) | -0.149 | 0.171 | 0.253 | -0.056 | -0.043 | 0.088 | 0.072 | -0.155 | -0.311 | 0.096 | -0.27 | 0.126 | -0.217 | 0.134 | -0.019 | 0.319 | 0.003 | 0.188 | -0.329 | –
5 | SDCBP (UniProt O00560) | -0.012 | 0.021 | -0.096 | 0.025 | 0.007 | 0.042 | 0.117 | -0.541 (active) | 0.06 | -0.001 | -0.022 | -0.154 | 0.1 | 0.101 | -0.04 | -0.152 | -0.043 | -0.022 | 0.005 | -0.05
6 | SERPINA7 (UniProt P05543) | 0.339 | 0.395 | 0.018 | -0.169 | 0.147 | 0.056 | -0.145 | 0.061 | -0.085 | 0.078 | -0.213 | 0.251 | -0.206 | 0.071 | 0.052 | 0.008 | -0.157 | 0.381 | -0.017 | -0.088
7 | RPS6KA2 isoform 2 (UniProt Q15349) | 0 | -0.049 | -0.019 | -0.01 | -0.422 (active) | -0.209 | -0.049 | -0.08 | 0.014 | -0.009 | -0.023 | -0.006 | 0.016 | -0.033 | -0.052 | -0.259 | -0.078 | 0.001 | -0.011 | -0.106
8 | RPS6KA1 isoform 2 (UniProt Q15418) | 0.02 | -0.067 | -0.012 | 0.005 | -0.088 | -0.258 | -0.108 | -0.101 | -0.018 | -0.015 | 0.087 | -0.022 | 0.025 | -0.016 | -0.01 | -0.202 | -0.062 | 0 | 0.013 | -0.053
9 | RNF187 (UniProt Q5TA31) | -0.069 | 0.001 | -0.092 | 0.196 | -0.084 | -0.047 | -0.139 | 0.05 | -0.042 | -0.05 | 0.028 | 0.003 | -0.006 | -0.032 | -0.104 | 0.047 | -0.012 | -0.053 | -0.07 | -0.037
10 | RPTOR (UniProt Q8N122) | -0.005 | -0.01 | 0.123 | 0.027 | -0.044 | -0.074 | -0.068 | 0.033 | 0.047 | -0.039 | 0.042 | -0.077 | -0.194 | -0.066 | -0.054 | -0.056 | 0.007 | -0.072 | 0.028 | -0.022
11 | SAAL1 (UniProt Q96ER3) | 0.001 | -0.044 | 0.355 (active) | -0.089 | 0.042 | 0.203 | 0.031 | -0.069 | 0.017 | -0.031 | -0.179 | -0.032 | 0.016 | -0.11 | -0.067 | 0.214 | -0.055 | 0.018 | -0.002 | -0.018
12 | RAB5C isoform 2 (UniProt P51148) | 0.08 | -0.011 | 0.011 | 0.013 | -0.013 | -0.011 | -0.02 | 0.003 | -0.039 | 0.017 | -0.002 | -0.053 | -0.015 | -0.055 | -0.095 | 0.015 | 0.013 | 0.038 | -0.027 | -0.017
13 | RPRD1B (UniProt Q9NQG5) | -0.014 | -0.126 | -0.082 | -0.039 | 0.055 | -0.09 | -0.116 | -0.011 | 0.04 | -0.004 | 0.014 | 0.022 | -0.018 | -0.031 | -0.011 | 0.106 | 0.037 | 0.061 | -0.004 | 0.019
14 | RPS18 (UniProt P62269) | -0.022 | 0.039 | 0.2 | 0.105 | 0.071 | 0.21 | 0.152 | 0.041 | 0.008 | 0.04 | -0.157 | 0.118 | 0.012 | 0.046 | -0.015 | -0.021 | -0.013 | -0.109 | 0.065 | -0.107
15 | SASH1 (UniProt O94885) | -0.081 | -0.043 | -0.035 | 0.04 | -0.019 | -0.064 | 0.03 | -0.015 | 0.013 | -0.022 | -0.059 | -0.074 | -0.04 | -0.05 | 0.009 | -0.161 | 0.015 | -0.015 | -0.013 | 0.073
16 | SH3GL1 (UniProt Q99961) | -0.157 | -0.163 | -0.118 | 0.092 | -0.035 | -0.116 | 0.022 | 0.054 | 0.062 | -0.043 | 0.046 | -0.047 | 0.062 | 0 | 0.012 | 0 | -0.029 | -0.048 | -0.008 | -0.005
